Bioassay records deposited in PubChem by National Center for Advancing Translational Sciences (NCATS).
D1 PAM: Potentiators of Human D1 Dopamine Receptor: qHTS; D(1A) dopamine receptor (Homo sapiens), P21728; HEK293 TREx D1 cells, calcium flux, dopamine EC20 potentiation; potentiation, % at 10 µM; 0.036% of 360,000 active; AID 504651, 2011; in the data active = potentiation above about 30%
Target sequence (P21728 whole entry, looked up): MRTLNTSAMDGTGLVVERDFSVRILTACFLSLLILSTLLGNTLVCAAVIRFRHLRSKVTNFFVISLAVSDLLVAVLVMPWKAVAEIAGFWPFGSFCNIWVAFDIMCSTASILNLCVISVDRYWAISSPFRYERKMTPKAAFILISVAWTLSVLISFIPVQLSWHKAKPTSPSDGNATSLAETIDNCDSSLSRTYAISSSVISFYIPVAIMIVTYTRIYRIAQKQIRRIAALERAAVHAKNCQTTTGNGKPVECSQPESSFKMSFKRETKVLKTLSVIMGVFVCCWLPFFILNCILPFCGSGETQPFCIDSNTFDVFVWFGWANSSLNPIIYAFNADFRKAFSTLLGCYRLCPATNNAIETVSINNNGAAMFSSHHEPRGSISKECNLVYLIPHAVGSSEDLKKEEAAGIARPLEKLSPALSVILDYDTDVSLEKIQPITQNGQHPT
TRHR ag: qHTS for Small Molecule Agonists and Allosteric Enhancers of Human TRH Receptor: Primary Screen for Agonists. 0.18% of 360,000 active. Thyrotropin-releasing hormone receptor (Homo sapiens), P34981. activation, % at 2 µM. TRHR cells, calcium flux fluo-8, FDSS agonist mode
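Read-out: compound-evoked intracellular calcium rise in TRHR cells, fluo-8 dye, kinetic FDSS fluorescence at 1 s/cycle following a 10-cycle baseline. Cells cultured overnight before dye loading (30 min–1.5 h, RT).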
TRHR PAM: qHTS for Small Molecule Agonists and Allosteric Enhancers of Human TRH Receptor: Primary Screen for Enhancers. TRHR cells, fluo-8 calcium fluorescence, EC20 TRH enhancement. AID 493056, 2011. enhancement, % at 2 µM. Thyrotropin-releasing hormone receptor (Homo sapiens), P34981. 0.66% of 360,000 active; in the data active = enhancement above about 30%
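TRHR-expressing cells loaded with fluo-8 calcium dye were read kinetically (ex 480/em 530) during compound addition, then stimulated with an EC20 of TRH (10 nM final). Enhancement of the Gq-mediated intracellular calcium response was scored.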
D1 antag: Antagonist of Human D 1 Dopamine Receptor: qHTS | HEK293 TREx D1 cells, calcium flux, dopamine EC80; stronger effect = lower value | 3.2% of 360,000 active | activity change, negative = inhibition, % at 10 µM | D(1A) dopamine receptor (Homo sapiens), P21728 | AID 504652, 2011; in the data active = activity change below about -30%
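Calcium flux readout: force-coupled, inducible Hek293 Trex D1 line, cells induced overnight at 30 C with tetracycline, dye-loaded 30–90 min at RT. Antagonism scored against EC80 dopamine challenge given 180 s after compound.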
D1 ag: Allosteric Agonists of the Human D1 Dopamine Receptor: qHTS; D(1A) dopamine receptor (Homo sapiens), P21728; HEK293 T-REx D1 cells, calcium flux, agonist mode; activation, % at 2 µM; 1% of 360,000 active
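Tetracycline-induced HEK293 TREx D1 cells, force-coupled to calcium signalling, were dye-loaded with a no-wash calcium kit. Compound was pin-added after a 10 s baseline. Fluorescence was read kinetically at 1 cycle/s for 180 s, with calcium rises flagged as agonism.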
Numbers stand for hits; 0 = inactive; - = not tested or not shown. Sampled rows, rich in hits. Any-hit rate of the full collection: about 4.7%. Cut-off read from the data, not from the text of the source, unless noted: active = activation above about 30%; inactive = the rest.

SMILES | D1 PAM | TRHR ag | TRHR PAM | D1 antag | D1 ag
O=C(CCl)Nc1ccccc1C(=O)NCc1ccccc1 | 0 | 0 | 34 | 0 | 0
Cc1ccc(S(=O)(=O)c2nc(-c3cccs3)oc2SCC(=O)Nc2cc(C)cc(C)c2)cc1 | 0 | 0 | 0 | 0 | 0
CN(c1ccccc1)S(=O)(=O)c1ccc(NC(=O)c2nc(S(C)(=O)=O)ncc2Cl)cc1 | 0 | 0 | 0 | -47 | 0
O=C(Nc1c[nH]c2c(Cl)cccc2c1=O)N1CCN(c2ccccn2)CC1 | 0 | 0 | 31.5 | 0 | 0
Cc1ccc(CCNC(=O)C2CCCN(S(=O)(=O)c3c(C)nn(C)c3C)C2)cc1 (stereo not given) | - | 0 | 0 | 0 | 0
O=C(CN1CCN(c2ccc([N+](=O)[O-])cc2)CC1)Nc1nccs1 | 0 | 0 | 0 | -32 | 0
Cc1ccc(OCC(=O)c2cc(C)n(Cc3cccs3)c2C)c([N+](=O)[O-])n1 | 0 | 0 | 39.1 | 0 | 0
CCc1ccc(S(=O)(=O)N(C(=O)c2ccncc2)c2ccc3oc(C)c(C(=O)OC)c3c2)cc1 | 0 | 0 | 0 | 0 | 0
Cc1ccccc1OCC(O)Cn1c(=N)n(CCN2CCCCC2)c2ccccc21 (stereo not given) | 0 | 0 | 0 | 0 | 0
O=C(c1ccc(CS(=O)Cc2ccccc2Cl)o1)N1CCN(c2ccccn2)CC1 (stereo not given) | 0 | 0 | 0 | 0 | 0
CC(=O)c1c(C)nc2ccc(Br)cc2c1-c1ccccc1 | 0 | 0 | 0 | 0 | 0
CC(=O)N1CCCc2cc(S(=O)(=O)NCc3ccc(OC(C)C)cc3)ccc21 | 0 | 0 | 0 | 0 | 0
Cc1ccc(C(C)C)c(OCC(=O)NNC(=O)Cn2[nH]c(=O)c3ccccc3c2=O)c1 | - | 0 | 0 | 0 | 0
Cc1cc(C(C)(C)CC(C)(C)C)ccc1OCCOCC[N+](C)(C)Cc1ccccc1 | 0 | 0 | 0 | 0 | 100.6
O=S(=O)(c1ccccc1Oc1ccc(Cl)cc1Cl)N1CCCCC1 | 0 | 0 | 0 | -47 | 0
CCc1ccc(-n2nnc(-c3nc(-c4ccc(C)cc4)no3)c2N)cc1 | 0 | 0 | 0 | 0 | 0
COC(=O)CNC(=O)C1CCC(CNS(=O)(=O)c2cccc3nsnc23)CC1 (stereo not given) | 0 | 0 | 0 | -33.3 | 0
COc1ccc(COC(=O)Nc2cc3c(C(F)(F)F)nn(C)c3s2)cc1 | 0 | 0 | 30 | 0 | 0
CC(=O)Oc1ccc(C(=O)Cc2ccccn2)c(O)c1 | 0 | 0 | 0 | 0 | 0
COc1ccccc1OCCn1ccnc1 | 0 | 0 | 0 | 0 | 0
Cc1ccc(CNc2ccc3c(c2)ncn3C)cc1 | 0 | 0 | 0 | 0 | 0
CCOc1cc(/C=N/Nc2nncc(-c3ccccc3)n2)ccc1O | 0 | 0 | 0 | 0 | 0
CCCCOc1ccc(C(=O)NNC(=O)C2C3C=CC(C3)C2C(=O)O)cc1 (stereo not given) | 0 | 0 | 0 | -82 | 0
CC1=C(C(=O)Nc2cccnc2)C(c2ccccc2)n2nc(SCc3ccccc3F)nc2N1 (stereo not given) | 0 | 0 | 0 | 0 | 0
COc1ccc(-c2noc(N3CCC(C(=O)N4CCN(c5cccc(OC)c5)CC4)CC3)n2)cc1 | 0 | 0 | 0 | 0 | 0
SMILES | D1 PAM | TRHR ag | TRHR PAM | D1 antag | D1 ag
COc1ccc(NC(=O)CSc2nnc(-c3nonc3NC(C)=O)n2-c2ccccc2)cc1 | 0 | 0 | 0 | -46 | 0
Cc1ccc(NS(=O)(=O)c2cnc(N)nc2)c(C)c1 | 0 | 0 | 0 | 0 | 0
Cc1cccc(OCC(=O)N(Cc2ccc(C(C)(C)C)cc2)Cc2ccco2)c1 | 0 | 0 | 0 | 0 | 0
COc1ccc(C(C)=O)cc1CSc1nc(NCCc2ccccc2)c2ccccc2n1 | 0 | 0 | 0 | 0 | 0
COc1cccc(-n2c(SC)nnc2-c2cnccn2)c1 | 0 | 0 | 0 | -45 | 0
CN1CCN(C2=CC3=CC(=C(C#N)C#N)CCC3CC2)CC1 (stereo not given) | 37 | 315 | 0 | 0 | 723
O=C1CC(c2nc3ccccc3n2CCCCOc2ccccc2)CN1c1ccccc1Cl (stereo not given) | 0 | 0 | 0 | 0 | 0
COc1ccc(S(=O)(=O)N(CC(=O)N2CCCC2)Cc2ccccc2)cc1 | 0 | 0 | 0 | 0 | 0
CCC(=O)Nc1sc2c(c1C(N)=O)CCN(Cc1ccccc1)C2 | 0 | 38.6 | 0 | 0 | 166.3
O=C1CC(c2nc3ccccc3n2CCCOc2ccccc2)CN1c1ccc(F)cc1 (stereo not given) | 0 | 0 | 0 | 0 | 0
COc1ccc(N(C(=O)/C=C\C(=O)Nc2ccc(Cl)cc2)C(C(=O)NCc2ccco2)c2ccc(C)cc2)cc1 (stereo not given) | 0 | 0 | 0 | 0 | 0
COc1ccc(C(=O)/C(C#N)=N/Nc2ccc([N+](=O)[O-])cc2)cc1 | 0 | 0 | 0 | -38.8 | 0
CCc1ccc(NC(=O)CN2C(=O)C(c3ccc(Cl)cc3)=NC23CCCCC3)cc1 | 0 | 0 | 0 | 0 | 0
N#C/C(=C\c1ccc[nH]1)Sc1nc2ccccc2s1 | 0 | 0 | 0 | 0 | 0
O=C(CCNS(=O)(=O)c1cccs1)Nc1nccs1 | 0 | 0 | 0 | -32 | 0
CC1CCC(C(=O)NC(C(=O)OCC(=O)c2ccc(Br)cc2)C(C)C)CC1 (stereo not given) | 0 | 0 | 0 | 0 | 0
CC(C)c1ccc(Nc2c(-c3ccc(N(C)C)cc3)nc3cnccn23)cc1 | 0 | 0 | 0 | 0 | 0
COc1cc(C)nc(-c2csc(C)n2)n1 | 0 | 0 | 31 | 0 | 0
O=C(NNc1ccccn1)c1ccccc1CC[N+](=O)[O-] | 0 | 0 | 0 | -44 | 0
COc1ccc(-c2nc3cc(C)ccn3c2NC(=O)c2ccc(F)cc2)cc1 | 0 | 0 | 0 | -40 | 0
CCOC(=O)c1c(C)[nH]c(CCC(=O)Nc2cc(C)ccc2OC)c1C | 0 | 0 | 0 | 0 | 0
Cc1ccc(Cn2c(=N)n(CC(O)COc3ccccc3)c3ccccc32)cc1 (stereo not given) | 0 | 0 | 0 | 0 | 42
CCC(=O)c1ccc(OCC(=O)OCC(=O)NC2CCCCCCC2)cc1 | 0 | 0 | 0 | -39 | 0
COC(=O)C1=C(C)N(Cc2ccccc2)C(=NCCc2c[nH]c3ccccc23)N[C@H]1c1cccc(C(F)(F)F)c1 | 0 | 0 | 0 | 0 | 0
CC(CCc1ccccc1)NC(=O)c1ccccc1 (stereo not given) | 0 | 0 | 0 | 0 | 0
SMILES | D1 PAM | TRHR ag | TRHR PAM | D1 antag | D1 ag
COc1ccccc1NC(=O)OCC#CCOC(=O)Nc1ccccc1OC | 0 | 0 | 0 | -58 | 0
Cc1ccc(-c2csc(NC(=O)c3c(C)noc3C)n2)cc1 | 0 | 0 | 0 | 0 | 0
O=C(CCc1ccccc1)Nc1ccc(F)c([N+](=O)[O-])c1 | 0 | 0 | 0 | 0 | 0
O=C(Cn1nc(N2CCN(c3ccccc3)CC2)ccc1=O)NCc1ccccc1F | 0 | 0 | 0 | -37 | 0
O=C(NCCc1ccccc1)c1ccc(Cl)c([N+](=O)[O-])c1 | 0 | 0 | 0 | -36.4 | 0
CCCC(=O)N(c1ccc2oc(-c3ccccc3)c(C(=O)OCC)c2c1)S(=O)(=O)c1ccc(C)cc1 | 0 | 0 | 0 | 0 | 0
